Screens as filed in PubChem.
Shown are actives, neighbours in structure and some others; about 6.2% of the full set was active somewhere.
GRIN3A LBD mod – modulates the human NR3A ligand-binding domain; NR3A LBD differential scanning fluorimetry, Tm shift; 0% = protein alone, 100% = glycine-bound protein; 340,000 tested, 2.5% active; Tm shift relative to glycine control, % at 25 µM;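 active = melting temperature shift of at least 10% of the positive control shift, at one fixed dose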
SUMO Mot1 rescue – inhibitors of SUMOylation pathway: yeast Mot1-301 growth rescue. S. cerevisiae Mot1-301 growth rescue, ATP luminescence, 38.5C; percent above DMSO median, 100 means doubled. 320,000 tested, 1% active. growth rescue, % at 18.8 µM. AID 2716;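 active = every valid replicate shows activation above 250% relative to neutral control wells; inactive = the rest, any valid replicate at or below 250%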;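 note: OY570 slx delta 5 strain wells were the positive control but not used for scaling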
AHR activator – activates the human aryl hydrocarbon receptor | P35869 | AHR-responsive luciferase reporter cells, luminescence | activation, % at 5 µM | 320,000 tested, 2.5% active | AID 2796; in the data active = activation above about 47%;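 note: 0% = vehicle wells and 100% = reference agonist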
NTR1 ag – agonists of human neurotensin receptor NTR1 | P30989 | NTR1-U2OS beta-arrestin-GFP spot imaging, agonist mode | activation, % at 20 µM | 330,000 tested, 0.17% active | AID 493036;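 active = activation at or above 40% of the spot to cytoplasm intensity ratio, with at least 20 cells analyzed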;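 note: 0% = DMSO without peptide and 100% = 100 nM NTR1 peptide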
Target sequence (P30989 whole entry, looked up): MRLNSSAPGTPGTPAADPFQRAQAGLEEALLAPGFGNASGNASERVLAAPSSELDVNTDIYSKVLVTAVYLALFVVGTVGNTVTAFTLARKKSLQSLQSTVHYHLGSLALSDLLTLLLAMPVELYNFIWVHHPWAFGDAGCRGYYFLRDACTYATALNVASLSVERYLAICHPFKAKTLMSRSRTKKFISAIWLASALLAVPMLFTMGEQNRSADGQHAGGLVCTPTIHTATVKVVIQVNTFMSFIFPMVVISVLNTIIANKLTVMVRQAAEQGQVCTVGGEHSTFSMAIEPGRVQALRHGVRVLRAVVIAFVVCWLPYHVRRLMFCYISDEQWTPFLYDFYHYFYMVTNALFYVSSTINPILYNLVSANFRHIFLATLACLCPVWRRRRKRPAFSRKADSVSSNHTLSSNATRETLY
H9c2 protect – protects H9c2 cardiomyocytes from peroxide injury. H2O2 injury protection, ATPLite, 2 h. protection from H2O2 cell death, % at 20 µM. 360,000 tested, 0.63% active. AID 588492;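 active = compounds giving at least 50% protection of heart cells from peroxide-induced death in the single-dose screen, raw or plate-pattern-corrected value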;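 note: 0% = DMSO wells with peroxide and 100% = DMSO wells without peroxide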
AI-2 QS modul – modulates the Vibrio harveyi AI-2 quorum sensing system; Vibrio harveyi JMH597 AI-2 luminescence/OD600 ratio, 9 h; stronger effect = lower value; strain lacks LuxN and CqsS sensors; 0 = neutral-control median; 300,000 tested, 0.4% active; activity change, % at 7.5 µM; in the data active = activity change below about -75%, passing the limit was not always enough;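 note: luminescence divided by OD600 gain over 9 h not by final OD600 alone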
The depositor's hits bear a star; ? = inconclusive; nt = no result given.

SMILES	GRIN3A LBD mod	SUMO Mot1 rescue	AHR activator	NTR1 ag	H9c2 protect	AI-2 QS modul
CN1CCN(S(=O)(=O)c2ccc(NC(=O)c3ccc(Br)s3)cc2)CC1	29*	6	3	2	0	30
CCOC(=O)c1c(-c2ccc(C)o2)csc1NC(=S)NC(=O)c1ccccc1Br	3	11	2	24	-3	19
Cc1ccc(NS(=O)(=O)c2ccc(C(=O)NNC(=O)c3ccccc3O)cc2)cc1	10*	-6	19	4	64*	59
CCCN(CC(=O)Nc1ccccc1C)C(=O)c1ccc(OCc2c(C)noc2C)cc1	-1	nt	nt	0	0	nt
O=C(NCc1csc2ccccc12)Nc1cc(Cl)cc(Cl)c1	21*	-17	-1	1	-16	23
CN(C)C(=S)NC(=S)Nc1ccc2ccccc2c1	21*	nt	nt	nt	-6	nt
COc1cccc(-c2nn(-c3ccccc3)cc2CN(C)Cc2ccno2)c1	-3	1	14	0	9	20
CC(/C=N/NC(=O)c1ccc(Br)cc1)=C\c1ccccc1	23*	21	1	1	-5	20
C=CCc1cccc(/C=N/NC(=O)CCC(=O)Nc2ccc(F)cc2)c1O	-7	13	13	0	57*	5
C#CCN(C[C@@H]1[C@@H](OC(=O)Nc2cccs2)[C@@H](OC(=O)Nc2cccs2)Cn2c(=O)n(CCCCCC)c(=O)n21)S(=O)(=O)c1ccc(C)cc1	nt	nt	nt	nt	-10	nt
C/C(=N\NC(=O)c1cccnc1)c1ccc(OC2OCCOC2Oc2ccc(/C(C)=N/NC(=O)c3cccnc3)cc2)cc1 (stereo not drawn)	-2	-14	20	-1	53*	15
CCOc1cc(C(=O)Nc2ccc(S(=O)(=O)NC3=NCCCCC3)cc2)cc(Br)c1OC	-14	-7	3	-1	-3	13
CCCCn1nnnc1C(c1cccc2ccccc12)N1CCN(C/C=C/c2ccccc2)CC1 (stereo not drawn)	nt	nt	nt	nt	-9	nt
CCCOc1ccc(CCC(=O)N/N=C/c2ccc([N+](=O)[O-])o2)cc1	0	-7	4	1	-8	-224*
CCN(CC)S(=O)(=O)c1ccc(OC)c(NC(=O)c2ccc([N+](=O)[O-])cc2)c1	5	20	3	-1	13	-11
COc1cc(C2=NOC(C(=O)N3CCOCC3)C2)cc(OC)c1OC (stereo not drawn)	13*	7	11	1	1	19
Cc1ccc(/C(N)=N/OC(=O)c2ccc(C)cc2Cl)cc1	197*	3	23	0	-19	5
O=C(CCN1C(=O)/C(=C/c2ccc(Cl)cc2)SC1=S)Nc1cccc(C(=O)O)c1	-9	5	-1	1	-9	3
COc1c(Br)cc(Br)cc1/C=N/NC(=O)c1ccncc1	-1	-5	57*	1	10	4
O=S(=O)(c1ccccc1Br)N(CC(O)COCc1ccccc1)C1CC1 (stereo not drawn)	0	nt	nt	1	-11	nt
CCOC(=O)N1CCC(N2CC34C=CC(O3)C(C(=O)Nc3ccc(C)cc3)C4C2=O)CC1 (stereo not drawn)	0	-8	77*	-5	10	0
NC1=C(Br)C(=O)c2ccccc2C1=O	0	45	1	0	-20	-90*
COc1c(Cl)cc(Cl)cc1C(=O)Nc1ccc(CN2CCOCC2)cc1	3	356*	nt	1	3	11
O=C(CNc1cccc2ccccc12)N/N=C/C(Br)=C/c1ccccc1	16*	31	2	7	-23	12
COC(=O)c1ccc(/C=N/NC(=O)CNc2cccc(C)c2)cc1	-13	7	10	2	1	2
SMILES	GRIN3A LBD mod	SUMO Mot1 rescue	AHR activator	NTR1 ag	H9c2 protect	AI-2 QS modul
CC1(C(=O)NS(=O)(=O)c2cccs2)CCN1C(=O)c1ccccc1CCc1ccccc1 (stereo not drawn)	nt	nt	nt	nt	3	nt
O=S(=O)(c1ccc2ccccc2c1)N1CCN(C(=S)Nc2ccc(F)cc2)CC1	3	2	2	2	-8	?
CC(=O)c1ccc(-c2[nH]c3ccccc3c2CCN2C(=O)c3ccccc3C2=O)cc1	1	nt	nt	nt	65*	nt
Cc1nc(-c2ccccn2)sc1C(=O)Nc1ccc(F)cc1	-6	-15	118*	1	6	15
CC(C)(C)OC(=O)NCc1ccc(NC(=O)c2nc[nH]c2C(=O)NCCCCNC(=O)c2[nH]cnc2C(=O)Nc2ccc(CNC(=O)OC(C)(C)C)cc2)cc1	-7	-5	-1	1	67*	nt
CCOC(=O)C1=C(c2ccccc2)NC(N)=NC1c1ccc(OCc2ccc(C(=O)OC)cc2)cc1 (stereo not drawn)	2	1	-4	24	-27	-92*
Cc1cccc(C)c1NC(=O)c1cc(S(=O)(=O)N2CCC3(CC2)OCCO3)ccc1F	nt	nt	nt	nt	-2	nt
CCC(C)(O)c1[nH]c2ccc(C(=O)OC)cc2c1C (stereo not drawn)	-4	2	3	-6	-5	14
Cn1ncc2c(Nc3ccc(O)cc3)nc(Cl)nc21	nt	10	2	-1	10	7
Cc1cc(C)c2c(-n3cccc3)c(NC(=O)OC(C)C)sc2n1	0	-13	66*	5	16	23
CC(C)NC(=S)NNC(=O)C12CC3CC(CC(C3)C1)C2	11*	-13	-1	-1	-8	14
Nc1ccc(C(=O)Nc2nc3ccccc3s2)cc1	8	-5	13	-5	-8	11
O=C(c1ccc(Br)o1)N1CCN(c2ccc3nnc(-c4ccccc4)n3n2)CC1	2	-6	31	5	81*	41
COc1ccccc1NS(=O)(=O)c1cccc(C(=O)OCC(=O)NC2CC2)c1	0	-17	2	0	9	-2
CCOc1ccc(NC(=O)c2ccccc2C(=O)c2ccccc2)cc1OCC	-2	20	4	2	2	24
Cc1ccc2c(Cl)c(C(=O)NCCc3ccccc3)sc2c1	-2	-1	-4	3	-15	17
O=C(Cn1cnc2ccccc21)OCC(=O)N1CCCCC1	0	-4	4	2	-3	nt
Cc1cc(C(=O)Nc2ccc(Nc3ccccc3)cc2)ccc1[N+](=O)[O-]	12*	-23	-2	15	-12	-10
CC(C)N(Cc1ccccc1)C(=O)CN1C(=O)NC(Cc2ccccc2)(c2ccccc2)C1=O (stereo not drawn)	-2	7	2	1	2	15
CSc1ncccc1C(=O)N1CCCC(N2CCN(c3ccccc3C)CC2)C1 (stereo not drawn)	nt	nt	nt	nt	-2	nt
O=C(NC(=S)NNC(=O)c1ccc(Cl)cc1Cl)c1cccnc1	-2	nt	-1	2	10	80
N#Cc1ccc(-c2cccnc2)nc1SCC(=O)Nc1sc2c(c1C#N)CCC2	-1	-7	23	9	-4	18
